The full data set covers some 7,900 targets. This sample favours those with a hit. About 0.6% of all pairs of compound and target were hits.
compound: CCn1cc(-c2ccnc3[nH]c(-c4cccc(CN(C)C)c4)cc23)c(-c2ccc(NC(=O)N(C)C)cc2)n1; test: log2 fold change, soluble protein after heating vs DMSO (PISA); higher = thermal stabilisation; K562 cells, 10 uM, 30 min; active = over 0.2 and 3.5 SD of the protein, either way, in both replicates (recomputed)
In short: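 K562 cells at 2×10^6 cells/mL were treated for 30 min with 10 μM compound, and aliquots were heated for 3 min over 48°C-58°C before pooling. Extraction used PBS with 0.5% NP-40 at 4°C, and soluble protein was the supernatant after 21,000xg for 90 min, measured by TMTpro 16plex LC-MS/MS with channel sums equalised. Thermal stability values, relative to control samples and from duplicates, are log2 fold changes.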

UniProt Q9Y2V0, sequence (Q9Y2V0 whole entry, looked up): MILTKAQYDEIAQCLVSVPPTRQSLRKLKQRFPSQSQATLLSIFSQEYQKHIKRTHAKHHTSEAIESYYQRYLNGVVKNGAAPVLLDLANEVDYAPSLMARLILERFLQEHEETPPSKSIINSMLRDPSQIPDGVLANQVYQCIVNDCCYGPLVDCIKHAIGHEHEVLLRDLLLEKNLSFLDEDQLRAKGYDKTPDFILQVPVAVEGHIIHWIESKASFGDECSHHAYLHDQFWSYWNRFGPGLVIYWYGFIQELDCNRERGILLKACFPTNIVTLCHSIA
UniProt Q8WUD6, sequence (Q8WUD6 whole entry, looked up): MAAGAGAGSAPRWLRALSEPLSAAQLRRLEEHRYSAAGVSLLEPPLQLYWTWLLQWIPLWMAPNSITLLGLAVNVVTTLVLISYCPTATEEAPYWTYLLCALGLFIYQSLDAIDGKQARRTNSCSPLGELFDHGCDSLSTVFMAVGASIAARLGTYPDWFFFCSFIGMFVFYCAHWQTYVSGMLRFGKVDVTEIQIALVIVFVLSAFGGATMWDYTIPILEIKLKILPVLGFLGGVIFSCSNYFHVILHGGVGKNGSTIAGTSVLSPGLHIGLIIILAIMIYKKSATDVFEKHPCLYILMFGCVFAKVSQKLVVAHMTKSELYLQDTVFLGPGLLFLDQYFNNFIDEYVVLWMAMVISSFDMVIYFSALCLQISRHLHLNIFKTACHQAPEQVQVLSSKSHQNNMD
UniProt Q9BSQ5, sequence (Q9BSQ5 whole entry, looked up): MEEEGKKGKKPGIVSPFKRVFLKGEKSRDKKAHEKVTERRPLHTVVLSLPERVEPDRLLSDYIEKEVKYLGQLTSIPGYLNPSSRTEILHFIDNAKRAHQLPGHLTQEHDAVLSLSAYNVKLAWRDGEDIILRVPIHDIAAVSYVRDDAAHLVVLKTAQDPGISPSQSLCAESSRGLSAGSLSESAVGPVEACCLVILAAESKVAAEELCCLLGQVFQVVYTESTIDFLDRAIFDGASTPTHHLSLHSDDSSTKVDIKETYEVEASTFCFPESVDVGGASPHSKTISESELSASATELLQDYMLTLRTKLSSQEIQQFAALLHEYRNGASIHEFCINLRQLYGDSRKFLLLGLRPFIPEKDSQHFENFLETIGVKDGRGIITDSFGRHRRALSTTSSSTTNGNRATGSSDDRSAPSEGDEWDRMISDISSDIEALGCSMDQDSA
UniProt Q9P0B6, sequence (Q9P0B6 whole entry, looked up): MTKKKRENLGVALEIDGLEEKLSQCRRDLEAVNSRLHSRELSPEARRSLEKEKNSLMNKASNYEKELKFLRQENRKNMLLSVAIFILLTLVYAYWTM
UniProt Q86X95, sequence (Q86X95 whole entry, looked up): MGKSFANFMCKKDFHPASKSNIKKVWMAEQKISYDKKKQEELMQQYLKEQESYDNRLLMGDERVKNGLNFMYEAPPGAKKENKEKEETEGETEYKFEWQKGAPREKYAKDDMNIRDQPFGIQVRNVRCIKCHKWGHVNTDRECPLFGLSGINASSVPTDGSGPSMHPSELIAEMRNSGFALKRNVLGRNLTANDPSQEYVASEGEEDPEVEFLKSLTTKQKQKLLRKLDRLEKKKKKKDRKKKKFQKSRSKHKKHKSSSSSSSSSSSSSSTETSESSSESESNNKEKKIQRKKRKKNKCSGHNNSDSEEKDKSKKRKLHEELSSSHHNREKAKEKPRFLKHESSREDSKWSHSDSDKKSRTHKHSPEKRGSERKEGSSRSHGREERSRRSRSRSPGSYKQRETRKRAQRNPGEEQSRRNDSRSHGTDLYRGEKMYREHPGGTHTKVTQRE
UniProt Q02224, sequence (Q02224 whole entry, looked up): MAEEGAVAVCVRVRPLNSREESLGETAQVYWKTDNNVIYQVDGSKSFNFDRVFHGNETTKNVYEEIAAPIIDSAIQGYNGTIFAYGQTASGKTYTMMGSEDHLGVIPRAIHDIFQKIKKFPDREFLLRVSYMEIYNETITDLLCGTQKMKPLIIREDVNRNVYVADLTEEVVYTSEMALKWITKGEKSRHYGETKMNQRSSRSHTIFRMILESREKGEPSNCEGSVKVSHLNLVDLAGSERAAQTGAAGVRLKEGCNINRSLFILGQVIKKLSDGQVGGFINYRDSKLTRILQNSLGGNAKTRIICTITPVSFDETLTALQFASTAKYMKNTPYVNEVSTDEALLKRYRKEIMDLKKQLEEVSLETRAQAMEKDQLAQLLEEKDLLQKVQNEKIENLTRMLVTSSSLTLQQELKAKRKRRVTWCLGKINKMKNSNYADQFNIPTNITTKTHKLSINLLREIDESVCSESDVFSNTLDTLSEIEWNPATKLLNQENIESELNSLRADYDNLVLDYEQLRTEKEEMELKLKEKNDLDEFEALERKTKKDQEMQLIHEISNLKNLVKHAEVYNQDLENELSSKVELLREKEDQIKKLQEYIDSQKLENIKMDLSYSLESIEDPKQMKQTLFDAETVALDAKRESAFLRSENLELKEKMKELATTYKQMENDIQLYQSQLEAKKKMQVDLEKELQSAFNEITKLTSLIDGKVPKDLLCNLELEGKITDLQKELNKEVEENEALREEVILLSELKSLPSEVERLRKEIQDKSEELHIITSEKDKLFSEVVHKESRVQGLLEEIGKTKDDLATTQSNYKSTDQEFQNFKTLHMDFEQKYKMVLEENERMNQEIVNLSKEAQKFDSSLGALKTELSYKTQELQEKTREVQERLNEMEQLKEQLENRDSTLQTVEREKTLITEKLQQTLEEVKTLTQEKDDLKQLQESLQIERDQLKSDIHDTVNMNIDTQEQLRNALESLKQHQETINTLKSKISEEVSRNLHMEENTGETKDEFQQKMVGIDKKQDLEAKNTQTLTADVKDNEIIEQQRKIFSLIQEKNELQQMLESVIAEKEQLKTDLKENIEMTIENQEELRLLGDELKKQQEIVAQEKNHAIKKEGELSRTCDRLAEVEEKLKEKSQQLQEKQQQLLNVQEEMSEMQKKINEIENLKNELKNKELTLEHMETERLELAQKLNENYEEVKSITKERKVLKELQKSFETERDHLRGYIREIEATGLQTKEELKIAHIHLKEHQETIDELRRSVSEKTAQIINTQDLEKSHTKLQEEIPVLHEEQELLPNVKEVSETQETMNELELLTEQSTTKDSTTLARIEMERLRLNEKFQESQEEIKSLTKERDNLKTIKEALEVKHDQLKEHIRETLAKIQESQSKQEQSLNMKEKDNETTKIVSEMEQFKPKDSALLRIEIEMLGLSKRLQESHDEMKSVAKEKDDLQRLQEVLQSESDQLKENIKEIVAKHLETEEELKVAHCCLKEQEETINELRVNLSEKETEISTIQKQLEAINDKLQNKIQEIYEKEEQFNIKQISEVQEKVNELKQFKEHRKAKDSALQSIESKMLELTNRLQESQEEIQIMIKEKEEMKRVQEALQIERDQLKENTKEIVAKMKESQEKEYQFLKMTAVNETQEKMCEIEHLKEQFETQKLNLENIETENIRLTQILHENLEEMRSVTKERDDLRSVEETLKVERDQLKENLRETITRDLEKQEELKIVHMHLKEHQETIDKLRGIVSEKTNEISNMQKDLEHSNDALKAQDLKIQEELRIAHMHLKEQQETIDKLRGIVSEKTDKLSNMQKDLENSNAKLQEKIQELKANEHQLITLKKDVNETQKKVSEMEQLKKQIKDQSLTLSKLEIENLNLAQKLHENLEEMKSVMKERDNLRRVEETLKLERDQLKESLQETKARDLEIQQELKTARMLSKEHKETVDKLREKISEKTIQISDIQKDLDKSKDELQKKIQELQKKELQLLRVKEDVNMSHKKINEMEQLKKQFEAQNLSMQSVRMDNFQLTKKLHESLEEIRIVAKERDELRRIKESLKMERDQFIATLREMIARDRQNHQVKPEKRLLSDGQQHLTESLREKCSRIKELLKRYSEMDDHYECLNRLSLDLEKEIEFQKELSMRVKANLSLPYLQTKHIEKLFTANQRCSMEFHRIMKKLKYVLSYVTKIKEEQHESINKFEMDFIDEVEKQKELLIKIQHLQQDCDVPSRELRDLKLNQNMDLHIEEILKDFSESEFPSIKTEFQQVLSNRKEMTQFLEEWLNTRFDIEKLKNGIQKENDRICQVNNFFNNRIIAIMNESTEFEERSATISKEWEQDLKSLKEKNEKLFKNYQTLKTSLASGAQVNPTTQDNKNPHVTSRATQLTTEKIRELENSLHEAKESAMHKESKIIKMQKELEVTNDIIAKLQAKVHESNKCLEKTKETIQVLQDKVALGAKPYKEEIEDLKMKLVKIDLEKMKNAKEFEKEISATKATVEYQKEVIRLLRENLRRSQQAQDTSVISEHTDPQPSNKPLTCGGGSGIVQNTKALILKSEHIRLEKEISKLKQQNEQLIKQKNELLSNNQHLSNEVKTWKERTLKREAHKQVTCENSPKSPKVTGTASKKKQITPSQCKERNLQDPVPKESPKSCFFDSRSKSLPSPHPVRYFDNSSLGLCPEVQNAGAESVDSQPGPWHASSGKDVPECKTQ
UniProt Q9H9S4, sequence (Q9H9S4 whole entry, looked up): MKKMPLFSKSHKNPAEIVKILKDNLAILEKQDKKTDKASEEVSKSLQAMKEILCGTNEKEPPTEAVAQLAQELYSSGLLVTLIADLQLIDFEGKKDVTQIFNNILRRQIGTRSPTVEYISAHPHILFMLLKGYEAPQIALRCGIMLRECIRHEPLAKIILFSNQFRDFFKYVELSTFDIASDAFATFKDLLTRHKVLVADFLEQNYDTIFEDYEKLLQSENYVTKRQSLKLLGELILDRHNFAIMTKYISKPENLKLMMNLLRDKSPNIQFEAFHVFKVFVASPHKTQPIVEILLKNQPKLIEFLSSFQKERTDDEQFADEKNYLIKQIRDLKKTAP
UniProt Q14061, sequence (Q14061 whole entry, looked up): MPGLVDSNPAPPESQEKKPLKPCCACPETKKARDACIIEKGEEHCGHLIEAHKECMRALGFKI
UniProt P46527, sequence (P46527 whole entry, looked up): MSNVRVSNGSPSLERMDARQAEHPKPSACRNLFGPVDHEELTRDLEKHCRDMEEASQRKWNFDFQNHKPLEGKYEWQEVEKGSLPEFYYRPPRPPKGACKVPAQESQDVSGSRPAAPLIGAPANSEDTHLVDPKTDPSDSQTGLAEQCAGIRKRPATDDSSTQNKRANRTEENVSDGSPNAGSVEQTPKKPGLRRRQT

log2 fold change, inactive:
CFAP36 isoform 2 (UniProt Q96G28) 0.048
CHPT1 (UniProt Q8WUD6) -0.042
CENPE (UniProt Q02224) -0.039
CASP10 isoform 4 (UniProt Q92851) 0.121
COPS3 isoform 2 (UniProt Q9UNS2) -0.075
COX7B (UniProt P24311) -0.035
CCM2 isoform 2 (UniProt Q9BSQ5) -0.017
CCNT2 (UniProt O60583) -0.084
CRTC1 isoform 2 (UniProt Q6UUV9) 0.034
CDK5 (UniProt Q00535) -0.039
CCDC167 (UniProt Q9P0B6) 0.13
C9orf72 (UniProt Q96LT7) 0.226
C19orf54 (UniProt Q5BKX5) 0.056
CDK19 (UniProt Q9BWU1) -0.1
CASP9 (UniProt P55211) 0.035
CCNC (UniProt P24863) -0.178
CCNDBP1 (UniProt O95273) -0.036
CIR1 (UniProt Q86X95) 0.055
CDK8 (UniProt P49336) -0.236
COX17 (UniProt Q14061) -0.154
CHAF1A (UniProt Q13111) 0.064
CRYM-AS1 (UniProt A6NIL9) -0.029
CORO2A (UniProt Q92828) 0
CDCA2 (UniProt Q69YH5) 0.152
CMTM3 (UniProt Q96MX0) 0.057
CDK17 isoform 2 (UniProt Q00537) -0.012
CDKN1B (UniProt P46527) 0.036
CAB39L (UniProt Q9H9S4) 0.161
CHST10 (UniProt O43529) -0.021
CLN8 (UniProt Q9UBY8) 0.005

log2 fold change, active:
C15orf41 (UniProt Q9Y2V0) -0.333
